Source: PubChem BioAssay (Tox21)
Results filed as inconclusive are left out. Values without a mark were called inactive. Calls of active or inactive are those of the source. The call rests on the fitted dose curve; in most records, active means well fitted cell-killing curve with a large enough effect in the repeat runs; inconclusive means weak or mixed curves; inactive means flat fitted curve, though single readings scatter.

assay: qHTS assay to identify small molecule antagonists of the estrogen receptor beta (ER-beta) signaling pathway - cell viability counter screen (AID 1259382); settings: ER-beta-UAS-bla HEK293T viability, CellTiter-Glo luminescence, 16 h; series mostly up to 92.4 µM; further: nearly all actives have a fitted effect of over 55% in size
From the text: U.S. Tox21 Program National Center for Advancing Translational Sciences [NCATS] NIH Chemical Genomics Center [NCGC] U.S. Environmental Protection Agency [EPA] National Institutes of Environmental Health Sciences [NIEHS] National Toxicology Program [NTP] U.S. Food and Drug Administration [FDA] Tox21 Assay Overview: Estrogen receptor (ER), a nuclear hormone receptor, plays an important role in development, metabolic homeostasis and reproduction. Two subtypes of ER, ER-alpha and ER-beta, have similar expression patterns with some uniqueness in both types. Endocrine disrupting chemicals (EDCs) and their interactions with steroid hormone receptors like ER causes disruption of normal endocrine function. To identify the compounds that inhibit ER signaling, an ER-beta-UAS-bla GripTite cell line (Life Technologies, Madison, WI, USA) containing a beta-lactamase reporter gene under the control of an UAS response element was used to screen Tox21 10K compound library. The cytotoxicity of the Tox21 compound library against the ER-beta-bla cell line was tested in parallel by measuring the cell viability using CellTiter-Glo assay in the same wells.
Tox21 Assay Protocol Summary: ER-beta-UAS-bla HEK293T cells were dispensed at 2,000 cells/4 uL of assay medium containing 2% charcoal stripped FBS per well into black wall/clear-bottom 1536-well plates using a Multidrop Combi (ThermoFisher Scientific, Waltham, MA) dispenser. After the assay plates were incubated at a 37C and 5% CO2 for 6 hr, 23 nL of compounds dissolved in DMSO, positive controls or DMSO only was transferred to the assay plate by a Pintool station (Kalypsys, San Diego, CA), followed by addition of 1 uL (1nM as final concentration) of 17-beta-estradiol (E2) in assay medium using a Flying Reagent Dispenser (FRD, Aurora Discovery, San Diego, CA). The plates were incubated at 37C and 5% CO2 for 16 hr. Then 1 uL of LiveBLAzer B/G FRET substrate was added using a Flying Reagent Dispenser, the plates were incubated at room temperature for 2 hours, and fluorescence intensity was measured by an Envision plate reader (PerkinElmer, Shelton, CT). For cell viability readout that measures cytotoxicity, 4 uL/well of CellTiter-Glo reagent was added into the assay plates using a FRD. After 30 min incubation at room temperature, the luminescence intensity in the plates was measured using a ViewLux (PerkinElmer) plate reader.
On the % scale 0 is the no-effect control and ±100 the full control effect.

Row | Compound | outcome | activity change, negative = cytotoxicity
1 | O=S(=O)(O)C(F)(F)F | inactive | –
2 | NCCC(O)(P(=O)(O)O)P(=O)(O)O | inactive | –
3 | Cc1ccc([N+](=O)[O-])c(N)c1 | inactive | –
4 | O=C(CCCl)NCc1ccccc1 | inactive | –
5 | Oc1ccccc1F | inactive | –
6 | CN(C)C(=O)NC1(c2ccccc2)CCN(CCC[C@]2(c3ccc(Cl)c(Cl)c3)CCCN(C(=O)c3ccccc3)C2)CC1 | – | -18% [at 19 µM]
7 | ICCc1ccccc1 | inactive | –
8 | CC/C=C\CCOC(=O)C(C)C | inactive | –
9 | CN1[C@@H]2CC[C@H]1CC(OC(=O)c1c[nH]c3ccccc13)C2 (stereo not given in full) | inactive | –
10 | Oc1ccccc1C=NCc1ccccc1 | inactive | –
11 | CC1=NN(c2cc(Cl)c(S(=O)(=O)O)cc2Cl)C(=O)C1N=Nc1ccc(S(=O)(=O)O)cc1 (stereo not given) | inactive | –
12 | CCc1cc(Cl)c(OC)c(C(=O)NC[C@@H]2CCCN2CC)c1O | inactive | –
13 | OCc1ccccc1O | inactive | –
14 | CC1(C)O[C@@H]2C[C@H]3[C@@H]4CCC5=CC(=O)CC[C@]5(C)[C@@]4(F)[C@@H](O)C[C@]3(C)[C@]2(C(=O)CCl)O1 | inactive | –
15 | CC(C)=CCCC(C)CCOC=O (stereo not given) | inactive | –
16 | CN(CC1(C)CCCO1)S(=O)(=O)c1ccc(Cl)c(S(N)(=O)=O)c1 (stereo not given) | inactive | –
17 | Cc1c(-c2ccccc2)oc2c(C(=O)OCCN3CCCCC3)cccc2c1=O | inactive | –
18 | Cc1cc(NS(=O)(=O)c2ccc(N)cc2)nc(C)n1 | inactive | –
19 | FC(F)(F)C(F)(F)C(F)(F)C(F)(F)C(F)(F)C(F)(F)C(F)(F)C(F)(F)Br | inactive | –
20 | CC(=O)Nc1ccc(C)c(Cl)c1 | inactive | –

Row | Compound | outcome | activity change, negative = cytotoxicity
21 | FC(F)(F)c1ccccc1 | inactive | –
22 | CCCCC(CC)COC(=O)COc1cc(Cl)c(Cl)cc1Cl (stereo not given) | inactive | –
23 | CCOC(=O)NCCC[Si](OCC)(OCC)OCC | inactive | –
24 | O=C1CCCCC1C1CCCCC1 (stereo not given) | inactive | –
25 | COc1nc(C)nc(NC(=O)NS(=O)(=O)c2ccccc2OCCCl)n1 | inactive | –
26 | CCCCOc1cc(C(=O)NCCN(CC)CC)c2ccccc2n1 | inactive | –
27 | CC[C@H]1CC[C@H](NCc2cc3c(cc2OC)[C@H]2C[C@H]2C(=O)N3C)[C@H](c2ccccc2)N1 | inactive | –
28 | CO[C@@]1(NC(=O)CSCC#N)C(=O)N2C(C(=O)O)=C(CSc3nnnn3C)CS[C@@H]21 | inactive | –
29 | CC(=O)Oc1cc(C(C)C)c(OCCN(C)C)cc1C | inactive | –
30 | C[C@]12C(=O)OC(=O)[C@H]1[C@H]1C=C[C@@H]2C1 | inactive | –
31 | O=c1[nH]cnc2c1ncn2[C@@H]1O[C@H](CO)[C@@H](O)[C@H]1O | inactive | –
32 | CCCCNc1ccc(C(=O)OCCN(CC)CC)cc1 | inactive | –
33 | CCC/C=C/CO | inactive | –
34 | Cc1nnc(SCC2=C(C(=O)O)N3C(=O)[C@@H](NC(=O)Cn4cnnn4)[C@H]3SC2)s1 | inactive | –
35 | CCN(CC)CCOc1ccc(Cc2ccccc2)cc1 | inactive | –
36 | NC(=O)Cc1cccc(C(=O)c2ccccc2)c1N | inactive | –
37 | O=C(O)C(=O)Cc1c[nH]c2ccccc12 | inactive | –
38 | CC(C)C1=CC2=CC[C@@H]3[C@](C)(CCC[C@@]3(C)C(=O)O)[C@H]2CC1 | inactive | –
39 | Cc1c(C(=O)NCCO)[n+](=O)c2ccccc2n1[O-] | inactive | –
40 | COC(=O)N[C@H](C(=O)N[C@@H](Cc1ccccc1)[C@@H](O)CN(Cc1ccc(-c2ccccn2)cc1)NC(=O)[C@@H](NC(=O)OC)C(C)(C)C)C(C)(C)C | inactive | –
